Conditions in all cases: modulator concentration 10 µM
The test system of experiment [1] is RAW-Dual (murine macrophage reporter line). The experiment can be described thus: NF-kB reporter (SEAP) activity fold change vs agonist alone; higher = enhanced NF-kB activity. Summed up: (§1)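 Overnight stimulation with a PRR agonist followed pre-incubation for 1 hour at 37 °C with compound at 10 μM final. This was done in RAW-Dual murine macrophage reporter cells seeded at 50 000 per well in 384-well plates. NF-κB (SEAP, QUANTI-Blue absorbance at 620 nm) and IRF (Lucia luciferase, QUANTI-Luc luminescence) were read from the supernatant. Each reporter's fold change relative to the mean agonist-only control on the same plate was averaged over replicate plates.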

The test system is the same in experiment [2]. The experiment can be described thus: IRF reporter (Lucia luciferase) activity fold change vs agonist alone; higher = enhanced IRF activity. In a few lines:
as §1

The test system is the same in experiment [3]. The experiment in a line: viability score (confluency relative to resting cells, overnight) (fraction); higher = more viable, active = viable (0.7 or more). Summed up: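 RAW-Dual macrophages in 384-well plates were treated overnight with compound at 10 μM final. IncuCyte imaging recorded confluency, and IncuCyte software built two confluency masks across every imaged well. The viability score expresses confluency relative to resting cells and was judged against a cutoff, which a compound met only if both masks exceeded 70% of resting cells.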

[4] abbreviates: agonist: CpG ODN 1826 0.5 ug/mL.

± gives the standard deviation.

`O=[N+]([O-])c1ccc2nc(S)sc2c1`: the NF-kB reporter in experiment [1] (setting [4]) is 0.847 ± 0.068; in experiment [1] (agonist: LPS 0.1 ug/mL), 1.11 ± 0.15; in experiment [1] (agonist: MPLA […]), 1.11 ± 0.027. For the same compound, the IRF reporter was determined as 0.82 ± 0.082 in experiment [2] (agonist: 3'3'-cGAMP 10 ug/mL), 0.986 ± 0.12 in experiment [2] (agonist: LPS 0.1 ug/mL) and 1.03 ± 0.15 in experiment [2] (agonist: MPLA […]). Moreover, in experiment [3], the viability score was 0.992 (active).

`COc1cc(OC)c(C(=O)CCCN2CCCC2)c(OC)c1.Cl`: the NF-kB reporter in experiment [1] (setting [4]) stood at 0.98 ± 0.096; in experiment [1] (agonist: LPS 0.1 ug/mL) it was 1.01 ± 0.063; in experiment [1] (agonist: MPLA […]) it was 1 ± 0.057. Besides, the IRF reporter in experiment [2] (agonist: 3'3'-cGAMP 10 ug/mL) amounted to 0.937 ± 0.081; in experiment [2] (agonist: LPS 0.1 ug/mL), 0.941 ± 0.035; in experiment [2] (agonist: MPLA […]), 0.899 ± 0.07. Also, the viability score in experiment [3] was 1 (active).

As for `Cc1ccc(NC(Nc2ccc(C)cc2)=C(C(Cl)=C(Cl)Cl)[N+](=O)[O-])cc1`, the values for the NF-kB reporter in experiment [1] (setting [4]), in experiment [1] (agonist: LPS 0.1 ug/mL) and in experiment [1] (agonist: MPLA […]) were 1.01 ± 0.17, 0.881 ± 0.07 and 1.18 ± 0.36, respectively. The IRF reporter turned out to be 0.264 ± 0.01 in experiment [2] (agonist: 3'3'-cGAMP 10 ug/mL), 1.29 ± 0.14 in experiment [2] (agonist: LPS 0.1 ug/mL) and 1.33 ± 0.16 in experiment [2] (agonist: MPLA […]). The viability score in experiment [3] was 0.998 (active).

For the compound `COC(=O)C1=CN(CC2CCCO2)C=C(C(=O)OC)C1c1ccccc1Br` (stereo unspecified), the NF-kB reporter in experiment [1] (setting [4]) was 1.08 ± 0.23; in experiment [1] (agonist: LPS 0.1 ug/mL), 0.956 ± 0.094; in experiment [1] (agonist: MPLA […]), 1.01 ± 0.11. The IRF reporter in experiment [2] (agonist: 3'3'-cGAMP 10 ug/mL) is 0.956 ± 0.032; in experiment [2] (agonist: LPS 0.1 ug/mL) it was 1.18 ± 0.21; in experiment [2] (agonist: MPLA […]) it was 1.05 ± 0.11. In addition, in experiment [3], the viability score is 0.726 (active).

With `COc1ccc2cc1Oc1ccc(cc1)C[C@H]1c3c(cc4c(c3Oc3cc5c(cc3OC)CCN(C)[C@@H]5C2)OCO4)CCN1C`, the NF-kB reporter came to 0.195 ± 0.011 in experiment [1] (setting [4]), 1.09 ± 0.091 in experiment [1] (agonist: LPS 0.1 ug/mL) and 0.928 ± 0.059 in experiment [1] (agonist: MPLA […]). For the same compound, the values for the IRF reporter in experiment [2] (agonist: 3'3'-cGAMP 10 ug/mL), in experiment [2] (agonist: LPS 0.1 ug/mL) and in experiment [2] (agonist: MPLA […]) were 0.786 ± 0.045, 0.931 ± 0.099 and 0.889 ± 0.12, respectively. In experiment [3], the viability score is 0.991 (active).

Turning to `Cc1cccc(N=c2scc(-c3ccc([N+](=O)[O-])cc3)n2-c2cccc(C)c2C)c1C`, the values for the NF-kB reporter in experiment [1] (setting [4]), in experiment [1] (agonist: LPS 0.1 ug/mL) and in experiment [1] (agonist: MPLA […]) were 0.863 ± 0.065, 1.04 ± 0.078 and 0.906 ± 0.054, respectively. In addition, the IRF reporter in experiment [2] (agonist: 3'3'-cGAMP 10 ug/mL) turned out to be 0.864 ± 0.029; in experiment [2] (agonist: LPS 0.1 ug/mL) it was 1.37 ± 0.088; in experiment [2] (agonist: MPLA […]), 1.11 ± 0.16. For the same compound, in experiment [3], the viability score is 1 (active).

With `S=C(NC12CC3CC(CC(C3)C1)C2)N1CCOCC1`, the figures for the NF-kB reporter in experiment [1] (setting [4]), in experiment [1] (agonist: LPS 0.1 ug/mL) and in experiment [1] (agonist: MPLA […]) were 1.14 ± 0.11, 1.06 ± 0.074 and 1.07 ± 0.039, respectively. The IRF reporter in experiment [2] (agonist: 3'3'-cGAMP 10 ug/mL) worked out at 1.01 ± 0.13; in experiment [2] (agonist: LPS 0.1 ug/mL), 1.07 ± 0.1; in experiment [2] (agonist: MPLA […]) it was 1.15 ± 0.12. Besides, the viability score in experiment [3] is 1 (active).

As to `CC1C(=O)N2CCCc3cc(S(=O)(=O)N4CCN(c5cccc(Cl)c5)CC4)cc1c32` (stereo unspecified), the NF-kB reporter in experiment [1] (setting [4]) amounted to 0.755 ± 0.24; in experiment [1] (agonist: LPS 0.1 ug/mL), 0.894 ± 0.073; in experiment [1] (agonist: MPLA […]) it was 0.971 ± 0.052. In addition, the IRF reporter in experiment [2] (agonist: 3'3'-cGAMP 10 ug/mL) was 0.598 ± 0.044; in experiment [2] (agonist: LPS 0.1 ug/mL), 1.2 ± 0.23; in experiment [2] (agonist: MPLA […]), 1.22 ± 0.37. Moreover, the viability score in experiment [3] is 0.996 (active).

As for `CCCN1CCC(NCCc2cccc(Cl)c2)CC1`, the results for the NF-kB reporter in experiment [1] (setting [4]), in experiment [1] (agonist: LPS 0.1 ug/mL) and in experiment [1] (agonist: MPLA […]) were 0.11 ± 0.018, 0.9 ± 0.14 and 1.18 ± 0.091, respectively. Also, the IRF reporter in experiment [2] (agonist: 3'3'-cGAMP 10 ug/mL) was found to be 0.704 ± 0.045; in experiment [2] (agonist: LPS 0.1 ug/mL) it was 1.13 ± 0.18; in experiment [2] (agonist: MPLA […]), 1.13 ± 0.17. The viability score in experiment [3] is 1 (active).

Consider `CCCCCCCC(=O)N[C@H](CN1CCCC1)[C@H](O)c1ccc2c(c1)OCCO2`, for which the figures for the NF-kB reporter in experiment [1] (setting [4]), in experiment [1] (agonist: LPS 0.1 ug/mL) and in experiment [1] (agonist: MPLA […]) were 0.989 ± 0.097, 1.03 ± 0.067 and 1.21 ± 0.026, respectively. Also, the IRF reporter in experiment [2] (agonist: 3'3'-cGAMP 10 ug/mL) was determined as 0.853 ± 0.047; in experiment [2] (agonist: LPS 0.1 ug/mL), 1.03 ± 0.15; in experiment [2] (agonist: MPLA […]), 1.2 ± 0.11. For the same compound, the viability score in experiment [3] is 0.968 (active).

As for `O=C(/C=C/C=C/c1ccc2c(c1)OCO2)N1CCCCC1`, the NF-kB reporter was determined as 0.974 ± 0.093 in experiment [1] (setting [4]), 1 ± 0.097 in experiment [1] (agonist: LPS 0.1 ug/mL) and 1.17 ± 0.062 in experiment [1] (agonist: MPLA […]). The IRF reporter was found to be 0.842 ± 0.052 in experiment [2] (agonist: 3'3'-cGAMP 10 ug/mL), 1.04 ± 0.16 in experiment [2] (agonist: LPS 0.1 ug/mL) and 1.07 ± 0.26 in experiment [2] (agonist: MPLA […]). Further, the viability score in experiment [3] was 1.03 (active).

For `Cc1ccc(S(=O)(=O)c2ccc(O)c(O)c2)cc1`, the values for the NF-kB reporter in experiment [1] (setting [4]), in experiment [1] (agonist: LPS 0.1 ug/mL) and in experiment [1] (agonist: MPLA […]) were 0.932 ± 0.074, 1.02 ± 0.095 and 1.03 ± 0.086, respectively. In addition, the IRF reporter in experiment [2] (agonist: 3'3'-cGAMP 10 ug/mL) is 0.599 ± 0.036; in experiment [2] (agonist: LPS 0.1 ug/mL), 1.31 ± 0.096; in experiment [2] (agonist: MPLA […]) it was 1.08 ± 0.12. For the same compound, the viability score in experiment [3] was 0.987 (active).

With `FC(F)(F)c1ccc(CN2CCCC(c3nc4ccccc4[nH]3)C2)cc1` (stereo unspecified), the NF-kB reporter in experiment [1] (setting [4]) was 0.701 ± 0.27; in experiment [1] (agonist: LPS 0.1 ug/mL) it was 0.876 ± 0.21; in experiment [1] (agonist: MPLA […]), 0.555 ± 0.2. Further, the IRF reporter worked out at 0.693 ± 0.32 in experiment [2] (agonist: 3'3'-cGAMP 10 ug/mL), 0.829 ± 0.19 in experiment [2] (agonist: LPS 0.1 ug/mL) and 0.967 ± 0.23 in experiment [2] (agonist: MPLA […]). The viability score in experiment [3] was 0.903 (active).

The record behind these values is the supplement of paper PMC10646978.
